“And” between values parts separate entries of the source, which are not always exact repeats. Equal entries are not always repeated. The source made the active and inactive calls. Unless noted, no stated cut-off is given here; in the data, active means inhibition above about 80%; inactive means the rest.
What was measured:
[1] = growth inhibition, single agent or in combination, cell-based, chromothripsis tumors, cisplatin or BGB combos (AID 1671449); conditions: LFS_MB_P medulloblastoma cells;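 further: cells exposed for 96 hours; 0% = vehicle DMSO and 100% = killing by high DMSO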
[2] = growth inhibition, single agent and combos, cell-based, chromothripsis tumors, cisplatin or BGB combos (AID 1671450); conditions: HDN33 neuroblastoma cells, stronger effect = higher value;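 further: cells exposed to compound for four days; 0% = vehicle DMSO and 100% = cell killing by high DMSO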
[3] = growth inhibition, single agents and combos, ICB984, cell-based, cisplatin or BGB combos, synergistic combos for chromothripsis tumors (AID 1671451; call rule not given here;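 further: cells exposed for 96 hours before readout; 0% = vehicle DMSO and 100% = killing by high DMSO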); conditions: ICB984 medulloblastoma cells, drug combinations, stronger effect = higher value
[4] = growth inhibition, single agents and combos, LFS_MB_1R, cell-based, cisplatin or BGB combos, synergistic combos for chromothripsis tumors (AID 1671452); conditions: LFS_MB_1R medulloblastoma cells, stronger effect = higher value;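 further: cells exposed for 96 hours before readout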
[5] = growth inhibition, single agents and combos, HTB85, cell-based, BGB or cisplatin IC20 combos, synergistic combos for chromothripsis tumors (AID 1671453); conditions: HTB85 osteosarcoma cells, drug combinations, stronger effect = higher value;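 further: cells exposed for 96 hours before readout; 0% = vehicle DMSO and 100% = high DMSO killing control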
[6] = growth inhibition, single agents and combos, CRL2098, cell-based, BGB or cisplatin IC20 combos, synergistic combos for chromothripsis tumors (AID 1671454); conditions: CRL2098 osteosarcoma cells, drug combinations, stronger effect = higher value;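 further: cells exposed for 96 h before readout; 0% = vehicle DMSO and 100% = killing by high DMSO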
[7] = growth inhibition, single agents and combos, HD-MB03, cell-based, BGB or cisplatin IC20 combos, synergistic combos for chromothripsis tumors (AID 1671455; in the data active means inhibition above about 83%;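 further: 0% = vehicle DMSO and 100% = high DMSO as cytotoxic control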); conditions: HD-MB03 medulloblastoma cells, stronger effect = higher value
[8] = growth inhibition, single agents and combos, UWB1.289, cell-based, BGB or cisplatin combos, synergistic combos for chromothripsis tumors (AID 1671456); conditions: UWB1.289 ovarian carcinoma cells, stronger effect = higher value;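 further: cells exposed to compound for four days; 0% = vehicle DMSO and 100% = killing by high DMSO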
[9] = growth inhibition, single agents and combos, LFS_MB_2R, cell-based, cisplatin combos, synergistic combos for chromothripsis tumors (AID 1671457); conditions: LFS_MB_2R medulloblastoma cells, stronger effect = higher value;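 further: cells exposed to compound for four days before readout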
[10] = growth inhibition, MDA-MB-436, cell-based, BGB or cisplatin combos, synergistic combos for chromothripsis tumors (AID 1671458; call rule not given here;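 further: cells exposed for 96 hours; 0% = vehicle DMSO and 100% = killing by high DMSO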); conditions: MDA-MB-436 breast carcinoma growth inhibition, drug combinations, stronger effect = higher value
[11] = UWB1.289_BRCA1 ovarian cancer growth, cell-based, BGB or cisplatin combinations (AID 1671459); conditions: UWB1.289 BRCA1 ovarian carcinoma, drug combinations, stronger effect = higher value
[12] = drug combination toxicity in non-malignant astrocytes – cell-based, BGB or cisplatin IC20 combos, cytotoxicity control for chromothriptic childhood tumor combination screen (AID 1671460); conditions: Human astrocytes, viability inhibition, drug combinations, at 0.5 µM, stronger effect = higher value;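 further: cells exposed to compounds for 96 hours before viability readout; 0% = vehicle and 100% = killing control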
[13] = BT084 cell growth, single and combined drugs, ICGC_MB145, cisplatin and BGB IC40 combos (AID 1671461); conditions: BT084 medulloblastoma cells, drug combinations, stronger effect = higher value;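 further: cells exposed to drugs for 96 hours; 0% = vehicle DMSO and 100% = high DMSO full killing control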
[14] = RCMB18 cell growth, single agent and combined, cisplatin and BGB IC40 combos (AID 1671462); conditions: RCMB18 medulloblastoma cells, stronger effect = higher value;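 further: cells exposed to compound for four days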
[15] = CRL1545 cell growth, single agent and combined, cisplatin and BGB IC20 combos (AID 1671464); conditions: CRL1545 osteosarcoma cells, stronger effect = higher value;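 further: cells exposed to compound for 96 hours before readout; 0% = vehicle DMSO and 100% = high DMSO killing control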
[16] = at 0.5 µM, stronger effect = higher value
[17] = measured here: combination with BGB IC20, at 0.005 µM
[18] = measured here: combination with BGB IC40, at 0.005 µM
[19] = measured here: combination with BGB IC40, at 0.05 µM
[20] = measured here: combination with cisplatin, at 0.5 µM, stronger effect = higher value
[21] = measured here: combination with cisplatin, at 5 µM, stronger effect = higher value
[22] = measured here: with BGB IC20 combination, at 0.5 µM
[23] = measured here: with cisplatin IC20 combination, at 0.5 µM
[24] = measured here: 5 uM single agent, at 5 µM
[25] = measured here: combination with cisplatin, at 0.5 µM
[26] = measured here: combination with cisplatin, at 5 µM
[27] = measured here: with BGB IC20, at 0.5 µM
[28] = measured here: with BGB IC20, at 5 µM
[29] = measured here: with cisplatin IC20, at 0.5 µM
[30] = measured here: with cisplatin IC20, at 5 µM
[31] = measured here: combination with BGB at IC20, at 0.5 µM
[32] = measured here: combination with cisplatin at IC20, at 0.5 µM
[33] = measured here: combo with BGB at IC20, at 0.5 µM
[34] = measured here: combo with cisplatin at IC20, at 0.5 µM
[35] = measured here: inhibition with BGB combination, at 0.05 µM
[36] = measured here: inhibition with cisplatin combination, at 0.05 µM
[37] = measured here: BGB combination, at 0.5 µM
[38] = measured here: BGB combination, at 5 µM
[39] = measured here: cisplatin combination, at 0.5 µM
[40] = measured here: cisplatin combination, at 5 µM
[41] = BGB combination, concentration series, at 5 µM
[42] = cisplatin combination, concentration series, at 5 µM
[43] = measured here: combo with BGB IC20
[44] = measured here: combo with cisplatin IC20
[45] = cisplatin combination, at 0.5 µM
[46] = measured here: BGB IC40 combination 0.05 uM, at 0.05 µM
[47] = measured here: BGB IC40 combination, at 0.05 µM

Nc1nc(NC2CC2)c2ncn(C3C=CC(CO)C3)c2n1 (stereo unspecified)
inhibition [1, 16]: 18.6% (inactive) and 9.78% (inactive) | inhibition [1, 17]: -10.2% and -25.3% | inhibition [1, 18]: -2.6% and -37.7% | inhibition [1, 19]: -13.2% and -43.3% | inhibition [1, 20]: 0.791% and -12% | inhibition [1, 21]: 42.6% and 20.9% | inhibition ([2]; BGB combo, at 5 µM): 7.05% and 3.14% | inhibition ([2]; at 0.5 µM): -27.8% (inactive) and -12.2% (inactive) | inhibition ([2]; cisplatin combo, at 5 µM): 15.9% and 16.9% | inhibition [2, 22]: -24.7% and -14% | inhibition [2, 23]: -37.5% and -12% | inhibition ([2]; single agent, at 5 µM): 15.7% and 29.8% | inhibition ([3]; BGB IC20 combo, at 0.005 µM): -32.2% and 1.07% | inhibition ([3]; BGB IC40 combo, at 0.005 µM): -10% and -27% | inhibition ([3]; BGB IC40 combo, at 0.05 µM): 11.7% and 20.9% | inhibition ([3]; at 0.5 µM): -15.2% (inactive) and -19.6% (inactive) | inhibition ([3]; cisplatin combo, at 0.05 µM): 9.21% and 18% | inhibition ([3]; cisplatin combo, at 0.5 µM): -8.32% and -16.8% | inhibition ([3]; cisplatin combo, at 5 µM): -66.5% and -40.2% | inhibition [3, 24]: -33.4% and -23.1% | inhibition ([4]; at 0.5 µM): -29.4% (inactive) and -14.1% (inactive) | inhibition [4, 19]: -41.9% and -20.2% | inhibition [4, 25]: -65.7% and -24.2% | inhibition [4, 26]: 10.3% and 37.7% | inhibition ([5]; at 0.5 µM): -22.4% (inactive) and -2.82% (inactive) | inhibition [5, 27]: -29.8% and -5.83% | inhibition [5, 28]: -10.5% and 18.8% | inhibition [5, 29]: -25.7% and -8.4% | inhibition [5, 30]: 3.54% and 48.9% | inhibition ([5]; single agent, at 5 µM): 15.5% and 29.1% | inhibition ([6]; at 0.5 µM): -73.4% (inactive) and -21.7% (inactive) | inhibition [6, 31]: -122% and -23.9% | inhibition [6, 32]: -57% and -77.8% | inhibition ([7]; at 0.5 µM): -12.2% (inactive) and -6.69% (inactive) | inhibition [7, 33]: -5.41% and -19.4% | inhibition [7, 34]: -23.6% and 5.04% | inhibition ([8]; at 0.5 µM): -7.07% (inactive) and -1.31% (inactive) | inhibition [8, 35]: -16.1% and -7.54% | inhibition [8, 36]: -20.7% and -16.3% | inhibition ([9]; at 0.5 µM): -0.03% (inactive) and -16.7% (inactive) | inhibition [9, 25]: 2.24% and -15.7% | inhibition [9, 26]: -15.7% and 24.3% | inhibition ([10]; at 0.5 µM): 0.7% (inactive) and -5.22% (inactive) | inhibition [10, 37]: 5.51% and -4.19% | inhibition [10, 38]: 23.6% and 15.9% | inhibition [10, 39]: -6.39% and -11.5% | inhibition [10, 40]: 25.3% and 12.2% | inhibition [11, 41]: 21.9% and 44.1% | inhibition ([11]; at 0.5 µM): -6.63% (inactive) and -4.62% (inactive) | inhibition [11, 42]: 36% and 67.6% | inhibition [12]: -19.5% (inactive) and 11.5% (inactive) | inhibition [12, 43]: -10.8% and 10% | inhibition [12, 44]: -38.1% and 8.23% | inhibition ([13]; at 0.5 µM): -4.33% (inactive) and -11.9% (inactive) | inhibition [13, 45]: 6.28% and -30.6% | inhibition ([13]; cisplatin combination, at 5 µM): 27.2% and 36.5% | inhibition [13, 46]: 4.8% and -24.4% | inhibition ([13]; single agent, at 5 µM): 29.7% and 30.5% | inhibition ([14]; at 0.5 µM): -22.8% (inactive) and -12.3% (inactive) | inhibition ([14]; cisplatin combo, at 5 µM): 15.1% and 15.7% | inhibition [14, 47]: -23.6% | inhibition [14, 25]: -50.2% and -0.496% | inhibition ([14]; single agent, at 5 µM): 16.3% and 21.5% | inhibition ([15]; at 0.5 µM): -22.4% (inactive) and -10.8% (inactive) | inhibition [15, 22]: -35.1% and -4.57% | inhibition [15, 23]: -18.6% and -15.8% | inhibition ([15]; single agent, at 0.05 µM): -49.6% and -25.5% | inhibition ([15]; single agent, at 5 µM): -7.83% and 23.5%

CC(C)c1ccc(-c2cc(=O)c3ccccc3o2)cc1
inhibition [1, 16]: -1.02% (inactive) | inhibition [1, 17]: -13.4% | inhibition [1, 18]: -27.4% | inhibition [1, 19]: 8.34% | inhibition [1, 20]: 64.5% | inhibition [1, 21]: 60.2% | inhibition ([2]; BGB combo, at 5 µM): 30.8% | inhibition ([2]; at 0.5 µM): -12.3% (inactive) | inhibition ([2]; cisplatin combo, at 5 µM): 30.4% | inhibition [2, 22]: -6.46% | inhibition [2, 23]: -22.2% | inhibition ([2]; single agent, at 5 µM): 42.1% | inhibition ([3]; BGB IC20 combo, at 0.005 µM): 5.4% | inhibition ([3]; BGB IC40 combo, at 0.005 µM): -31.5% | inhibition ([3]; BGB IC40 combo, at 0.05 µM): 14.8% | inhibition ([3]; at 0.5 µM): -18.8% (inactive) | inhibition ([3]; cisplatin combo, at 0.05 µM): 11.4% | inhibition ([3]; cisplatin combo, at 0.5 µM): -24.5% | inhibition ([3]; cisplatin combo, at 5 µM): -45% | inhibition [3, 24]: -10.3% | inhibition ([4]; at 0.5 µM): -36.4% (inactive) | inhibition [4, 19]: -28.3% | inhibition [4, 25]: -81.6% | inhibition [4, 26]: 18.3% | inhibition ([5]; at 0.5 µM): -40.2% (inactive) | inhibition [5, 27]: -39.8% | inhibition [5, 28]: 1.8% | inhibition [5, 29]: -59.9% | inhibition [5, 30]: 17.5% | inhibition ([5]; single agent, at 5 µM): 16.9% | inhibition ([6]; at 0.5 µM): -58.5% (inactive) | inhibition [6, 31]: -35.3% | inhibition [6, 32]: -37.3% | inhibition ([7]; at 0.5 µM): -10% (inactive) | inhibition [7, 33]: -14% | inhibition [7, 34]: -4.48% | inhibition ([8]; at 0.5 µM): -15.3% (inactive) | inhibition [8, 35]: -31.9% | inhibition [8, 36]: -16.9% | inhibition ([9]; at 0.5 µM): -14.3% (inactive) | inhibition [9, 25]: -16.1% | inhibition [9, 26]: 41.6% | inhibition ([10]; at 0.5 µM): -11.1% (inactive) | inhibition [10, 37]: -14.1% | inhibition [10, 38]: 27.2% | inhibition [10, 39]: -11.6% | inhibition [10, 40]: 22.8% | inhibition [11, 41]: 43.9% | inhibition ([11]; at 0.5 µM): -16.7% (inactive) | inhibition [11, 42]: 32.9% | inhibition [12]: -3.03% (inactive) | inhibition [12, 43]: 2.13% | inhibition [12, 44]: -6.48% | inhibition ([13]; at 0.5 µM): -10.1% (inactive) | inhibition [13, 45]: -5.92% | inhibition ([13]; cisplatin combination, at 5 µM): 41.9% | inhibition [13, 46]: -23.7% | inhibition ([13]; single agent, at 5 µM): 42.7% | inhibition ([14]; at 0.5 µM): -14% (inactive) | inhibition ([14]; cisplatin combo, at 5 µM): 35.3% | inhibition [14, 47]: -32.1% | inhibition [14, 25]: -17.3% | inhibition ([14]; single agent, at 5 µM): 35% | inhibition ([15]; at 0.5 µM): -29.6% (inactive) | inhibition [15, 22]: -34% | inhibition [15, 23]: -27.5% | inhibition ([15]; single agent, at 0.05 µM): -43.4% | inhibition ([15]; single agent, at 5 µM): 26.5%

From PubChem BioAssay
